# Test results published in PubChem BioAssay (EPA / NIEHS).
# Results filed as inconclusive are left out. Calls of active or inactive are those of the source. How the source made its calls: active means hit-call score of the fitted dose curve at least 0.9, where 1 is the maximum; inconclusive means response in the unintended direction; inactive means score below 0.9.
# Molecular target: rat Opioid Receptor, Non-selective Binding, Oprm1 (gene 25601) (UniProt P33535)
# Test: NVS_GPCR_rOpiate_NonSelective: NovaScreen (NVS) G Protein-Coupled Receptor Assay for rat Opioid Receptor, Non-selective Binding (AID 2283318)
# Outline: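 Rat forebrain membranes, cell-free radioligand binding with filter-based scintillation counting, read 1.5 h after dosing. Primary screen in duplicate at 25 uM; actives retested in concentration series. Loss of signal versus DMSO baseline scored.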
# Sequence of rat Opioid Receptor, Non-selective Binding, Oprm1 (gene 25601) (P33535 whole entry, looked up): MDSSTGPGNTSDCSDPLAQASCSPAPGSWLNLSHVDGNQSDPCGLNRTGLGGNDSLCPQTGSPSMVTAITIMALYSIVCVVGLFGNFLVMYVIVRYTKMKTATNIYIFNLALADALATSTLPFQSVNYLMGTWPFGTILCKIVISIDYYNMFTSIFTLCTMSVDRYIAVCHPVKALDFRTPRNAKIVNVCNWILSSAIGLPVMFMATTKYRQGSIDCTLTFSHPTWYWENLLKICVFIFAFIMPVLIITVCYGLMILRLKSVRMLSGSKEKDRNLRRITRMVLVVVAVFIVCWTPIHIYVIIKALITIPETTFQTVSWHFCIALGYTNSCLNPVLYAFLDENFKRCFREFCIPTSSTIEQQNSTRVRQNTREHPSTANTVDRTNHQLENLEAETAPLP
Compound,outcome,AC50
CC[C@H](C)[C@H]1O[C@]2(C=C[C@@H]1C)C[C@@H]1C[C@@H](C/C=C(\C)[C@@H](O[C@H]3C[C@H](OC)[C@@H](O[C@H]4C[C@H](OC)[C@@H](NC)[C@H](C)O4)[C@H](C)O3)[C@@H](C)/C=C/C=C3\CO[C@@H]4[C@H](O)C(C)=C[C@@H](C(=O)O1)[C@]34O)O2,inactive,–
COc1ccc(C(=CC(=O)N2CCOCC2)c2ccc(Cl)cc2)cc1OC,inactive,–
CCc1cccc(C)c1N(C(=O)CCl)C(C)COC (stereo not drawn),–,14.7 µM (active)
CCOP(=S)(OCC)Oc1ccc2c(C)c(Cl)c(=O)oc2c1,inactive,–
C[Si](Cn1cncn1)(c1ccc(F)cc1)c1ccc(F)cc1,inactive,–
CCCOCC(=Nc1ccc(Cl)cc1C(F)(F)F)n1ccnc1,–,12.1 µM (active)
CCOC(=O)CC(SP(=O)(OC)OC)C(=O)OCC (stereo not drawn),inactive,–
CCc1cccc(CC)c1N(COC)C(=O)CCl,inactive,–
CC(C)=CC1C(C(=O)OCN2C(=O)C3=C(CCCC3)C2=O)C1(C)C (stereo not drawn),inactive,–

# Tested on: NCBI gene 24521
# Test: NVS_IC_rKATPCh: NovaScreen (NVS) Ion Channel Assay for rat Potassium Channel, ATP-Sensitive (KATPCh) (AID 2283319)
# Outline: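 Rat cortical membranes; radioligand binding at ATP-sensitive K channel site, filter-based scintillation counting 2 h after dosing. Single-point duplicate screen at 25 uM, hits rerun in concentration-response up to 50 uM; loss of signal versus DMSO.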
Compound,outcome,AC50
CSc1nnc(C(C)(C)C)c(=O)n1N,inactive,–
Nc1nc(N)nc(NC2CC2)n1,inactive,–
COc1ccc(C(=CC(=O)N2CCOCC2)c2ccc(Cl)cc2)cc1OC,inactive,–
COP(=O)(OC)OC(Br)C(Cl)(Cl)Br (stereo not drawn),inactive,–
CC1=NNC(=O)N(/N=C/c2cccnc2)C1,inactive,–
CN(C)C(=O)Nc1cccc(C(F)(F)F)c1,–,10.9 µM (active)
CNC(=O)ON=C(SC)C(=O)N(C)C,inactive,–

# Tested on: not listed separately
# Test: NVS_IC_rCaDHPRCh_L: NovaScreen (NVS) Ion Channel Assay for rat Calcium Channel, Type L, Dihydropyridine Site (CaDHPRCh_L) (AID 2283320)
# Outline: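 Radioligand binding to dihydropyridine site on rat cortical membranes, filter-based scintillation counting, 1 h after dosing. Screened in duplicate at 25 uM; actives rerun in concentration-response up to 50 uM. Loss of signal versus DMSO baseline.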
Compound,AC50,outcome
CC[C@H](C)[C@H]1O[C@]2(C=C[C@@H]1C)C[C@@H]1C[C@@H](C/C=C(\C)[C@@H](O[C@H]3C[C@H](OC)[C@@H](O[C@H]4C[C@H](OC)[C@@H](NC)[C@H](C)O4)[C@H](C)O3)[C@@H](C)/C=C/C=C3\CO[C@@H]4[C@H](O)C(C)=C[C@@H](C(=O)O1)[C@]34O)O2,4.83 µM (active),–
COc1ccc(C(=CC(=O)N2CCOCC2)c2ccc(Cl)cc2)cc1OC,–,inactive
CN1COCN(Cc2cnc(Cl)s2)C1=N[N+](=O)[O-],–,inactive
C[Si](Cn1cncn1)(c1ccc(F)cc1)c1ccc(F)cc1,25.7 µM (active),–
CCCOCC(=Nc1ccc(Cl)cc1C(F)(F)F)n1ccnc1,–,inactive
FC(F)C(F)(F)OCC(Cn1cncn1)c1ccc(Cl)cc1Cl (stereo not drawn),12.6 µM (active),–
CC(C)=CC1C(C(=O)OCN2C(=O)C3=C(CCCC3)C2=O)C1(C)C (stereo not drawn),38.2 µM (active),–
